In PubChem BioAssay (EPA / NIEHS):
Inconclusive results are not listed. Activity calls are given as the source filed them. Rule for the calls, unless noted: active = hit-call score of the fitted dose curve at least 0.9, where 1 is the maximum; inactive = score below 0.9.

What was measured:
[1] = target: human Esterase Plasma (ES), BCHE (gene 590) (UniProt P06276); assay: NVS_ENZ_hES: NovaScreen (NVS) Enzymatic Assay for human Esterase Plasma (ES) (AID 2283157; active = hit-call score of the fitted dose curve at least 0.9, where 1 is the maximum)
Chain of human Esterase Plasma (ES), BCHE (gene 590) (P06276 whole entry, looked up): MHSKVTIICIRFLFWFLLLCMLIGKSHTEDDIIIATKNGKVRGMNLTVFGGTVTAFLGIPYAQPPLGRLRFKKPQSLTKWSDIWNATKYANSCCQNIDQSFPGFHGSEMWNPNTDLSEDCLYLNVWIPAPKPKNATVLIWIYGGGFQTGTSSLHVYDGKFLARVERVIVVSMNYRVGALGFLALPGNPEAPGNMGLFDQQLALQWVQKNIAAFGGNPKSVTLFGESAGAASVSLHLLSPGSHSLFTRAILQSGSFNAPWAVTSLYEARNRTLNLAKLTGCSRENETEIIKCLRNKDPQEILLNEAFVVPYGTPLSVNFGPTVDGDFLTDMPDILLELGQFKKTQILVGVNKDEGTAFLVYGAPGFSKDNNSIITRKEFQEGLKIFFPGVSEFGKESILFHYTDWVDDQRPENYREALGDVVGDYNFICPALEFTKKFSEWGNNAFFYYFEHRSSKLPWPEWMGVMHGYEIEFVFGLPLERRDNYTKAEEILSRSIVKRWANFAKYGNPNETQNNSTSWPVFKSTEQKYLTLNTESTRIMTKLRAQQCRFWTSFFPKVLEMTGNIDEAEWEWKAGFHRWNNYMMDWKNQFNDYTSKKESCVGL
In short: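 Esterase from human plasma, cell-free, colorimetric absorbance read 0.25 h after dosing. Screened at 25 uM in duplicate, with threshold-passing chemicals run in concentration-response up to 50 uM; loss of signal fitted versus DMSO.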

[2] = CCTE_Shafer_MEA_dev_AB: CCTE's Alamar Blue Assay for Cytotoxicity in the Neural Network Formation Assay, Shafer Lab (AID 2284083; active = hit-call score of the fitted dose curve at least 0.9, where 1 is the maximum;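 note: resazurin reduction fluorescence as viability of cultured neurons; twelve days of exposure from plating with re-dosing on DIV 5 and 9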)
In short: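 Rat cortical primary cultures, 1.5 x 10^5 cells/well on MEA; continuous compound exposure over 12 days of network development, re-dosed with full medium change DIV 5 and 9. Alamar Blue fluorescence; loss of signal = cytotoxicity vs DMSO baseline.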

[3] = CCTE_Mundy_HCI_Cortical_Synap_Neur_Matur_NeuriteSpotCountPerNeuriteLength: CCTE's Synaptogenesis and Neurite Maturation Assay in rat cortical cells for Neurite Spot Count per Neurite Length, Mundy Lab (AID 2284210)
In short: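 Rat primary cortical cultures, AraC added at DIV 5 to suppress glia; chemical exposure from DIV 7 to DIV 12. Fixed cells stained for MAP2 and synaptophysin plus Hoechst; synaptophysin puncta per neurite length quantified by high-content imaging, relative to DMSO.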

[4] = CCTE_Mundy_HCI_Cortical_Synap_Neur_Matur_BPCount: CCTE's Synaptogenesis and Neurite Maturation Assay in rat cortical cells for Branch Point Count, Mundy Lab (AID 2284211)
In short: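 Rat primary cortical cultures, AraC added DIV 5; chemicals dosed DIV 7 through DIV 12. Fixed cells stained for MAP2, synaptophysin and Hoechst; neurite branch points counted by automated high-content imaging, fitted relative to DMSO.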

[5] = CCTE_Mundy_HCI_Cortical_NOG_NeuriteCount: CCTE's Neurite Outgrowth Assay in rat cortical cells for Neurite Count, Mundy Lab (AID 2284212);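 note: cells fixed about two days after chemical exposure began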
In short: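 Neurite number per cell from high-content imaging of betaIII-tubulin immunostaining, with Hoechst nuclear counterstain.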

[6] = CCTE_Mundy_HCI_Cortical_NOG_NeuriteLength: CCTE's Neurite Outgrowth Assay in rat cortical cells for Neurite Length, Mundy Lab (AID 2284213);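 for AC50: neurites imaged about 48 to 50 h after chemical exposure began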
In short: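 Neurite length was read by high-content imaging of βIII-tubulin-labelled neurites in rat primary cortical cultures. Activity was fitted relative to DMSO.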

[7] = CCTE_Mundy_HCI_Cortical_Synap_Neur_Matur_NeuriteLength: CCTE's Synaptogenesis and Neurite Maturation Assay in rat cortical cells for Neurite Length, Mundy Lab (AID 2284214)
In short: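 Rat primary cortical cultures, AraC added DIV 5, dosed DIV 7 through DIV 12 […]. Fixed, MAP2/synaptophysin immunostained with Hoechst; neurite length by high-content imaging, fitted in positive direction versus DMSO.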

[8] = CCTE_Mundy_HCI_Cortical_Synap_Neur_Matur_NeuriteSpotCountPerNeuron: CCTE's Synaptogenesis and Neurite Maturation Assay in rat cortical cells for Neurite Spot Count per Neuron Count, Mundy Lab (AID 2284215)
In short: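 Rat primary cortical cells received AraC at DIV 5, then chemicals with a media change at DIV 7, and were fixed at DIV 12. Synaptophysin puncta on MAP2-stained neurites per neuron were counted by high-content imaging, fitted relative to DMSO.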

[9] = CCTE_Mundy_HCI_Cortical_Synap_Neur_Matur_SynapseCount: CCTE's Synaptogenesis and Neurite Maturation Assay in rat cortical cells for Synapse Count, Mundy Lab (AID 2284218)
In short: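 Rat primary cortical cultures, AraC at DIV 5, chemical dosing DIV 7 to DIV 12 (288.33 h). Fixed cells stained for MAP2, synaptophysin and Hoechst; synapses per neuron counted by high-content imaging, loss of signal versus DMSO.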

[10] = CCTE_Mundy_HCI_Cortical_Synap_Neur_Matur_NeuriteCount: CCTE's Synaptogenesis and Neurite Maturation Assay in rat cortical cells for Neurite Count, Mundy Lab (AID 2284222);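 note: exposure from day 7 to day 12 in vitro with readout at day 12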
In short: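 Primary rat cortical cells were plated, treated with AraC at DIV 5, then exposed to chemicals from DIV 7 through DIV 12. After fixation and immunostaining for MAP2 and synaptophysin, imaging quantified neurites, with DMSO as the negative control.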

[11] = CCTE_Mundy_HCI_Cortical_Synap_Neur_Matur_CellBodySpotCount: CCTE's Synaptogenesis and Neurite Maturation Assay in rat cortical cells for Cell Body Spot Count, Mundy Lab (AID 2284223)
In short: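 Rat primary cortical cultures received AraC at DIV 5 to arrest glia, were dosed with chemical at DIV 7 with media change, and were fixed at DIV 12 (288.33 h). Synaptophysin puncta on MAP2-positive cell bodies per neuron were counted by high-content imaging versus DMSO.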

[12] = CCTE_Mundy_HCI_Cortical_NOG_BPCount: CCTE's Neurite Outgrowth Assay in rat cortical cells for Branch Point Count, Mundy Lab (AID 2284237);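 for AC50: branch points counted about two days after chemical exposure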
In short: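 Measured 50.33 h after dosing, this morphology endpoint uses rat primary cortical cultures labelled for betaIII-tubulin. Branch points are quantified by high-content imaging, with DMSO as negative control and baseline.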

[13] = CCTE_Mundy_HCI_Cortical_Synap_Neur_Matur_NeuronCount: CCTE's Synaptogenesis and Neurite Maturation Assay in rat cortical cells for Neuron Count, Mundy Lab (AID 2284242; active = hit-call score of the fitted dose curve at least 0.9, where 1 is the maximum;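 for AC50: hits reduce neuron count versus DMSO baseline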)
In short: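 Rat primary cortical cells, AraC added at DIV 5, dosed with media change from DIV 7 to DIV 12. Fixed, Hoechst-stained and immunolabelled for MAP2 and synaptophysin; neuron number counted by high-content imaging, loss fitted versus DMSO.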

[14] = TAMU_PeakParms_SingleDonor1434_Asystole: Texas A&M University (TAMU) 1.5-hr Human Induced Pluripotent Stem Cell (iPSC)-derived Cardiomyocytes Calcium (Ca+2) Flux Assay for Cardiotoxicity: Asystole (quiescence of beating) (AID 2284328; active = hit-call score of the fitted dose curve at least 0.9, where 1 is the maximum)
In short: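 Donor 1434 iPSC-cardiomyocytes exposed 90 min at 37C, 5% CO2, to 0.2, 1, 10 and 100 uM in 0.5% DMSO. Ca2+ dye fluorescence gave average peak frequency; POD is EC95, a 95% beat-rate drop versus controls.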

[15] = target: human Thyroid Receptor Alpha (TRa), THRA (gene 7067) (UniProt P10827); assay: NVS_NR_hTRa_Antagonist: NovaScreen (NVS) Nuclear Receptor Binding Assay for human Thyroid Receptor Alpha Antagonism (TRa) (AID 2283362; active = hit-call score of the fitted dose curve at least 0.9, where 1 is the maximum;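 note: activity is loss of signal relative to DMSO baseline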)
Chain of human Thyroid Receptor Alpha (TRa), THRA (gene 7067) (P10827 whole entry, looked up): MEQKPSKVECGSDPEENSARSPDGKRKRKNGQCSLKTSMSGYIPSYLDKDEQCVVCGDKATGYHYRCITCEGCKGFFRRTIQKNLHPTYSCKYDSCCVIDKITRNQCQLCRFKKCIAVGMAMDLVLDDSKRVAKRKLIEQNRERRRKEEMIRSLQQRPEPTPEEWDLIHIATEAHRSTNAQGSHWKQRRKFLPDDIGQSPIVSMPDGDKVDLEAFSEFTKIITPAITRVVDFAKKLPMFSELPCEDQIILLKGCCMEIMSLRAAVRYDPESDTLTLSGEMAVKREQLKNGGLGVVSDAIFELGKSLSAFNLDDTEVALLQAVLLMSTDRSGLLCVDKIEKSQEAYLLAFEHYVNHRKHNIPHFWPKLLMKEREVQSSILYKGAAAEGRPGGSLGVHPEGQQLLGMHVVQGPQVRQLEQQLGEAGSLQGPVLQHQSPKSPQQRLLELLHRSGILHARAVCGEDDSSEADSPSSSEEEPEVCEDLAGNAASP
In short: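 Cell-free binding assay on extracted receptor protein, read 1 h after chemical dosing by AlphaLISA chemiluminescence; loss of signal relative to DMSO baseline marks antagonism. Primary screen ran in duplicate at 25 uM, with concentration series for actives.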

[16] = target: mouse Estrogen Receptor alpha (Era), Esr1 (gene 13982) (UniProt P19785); assay: NVS_NR_mERa: NovaScreen (NVS) Nuclear Receptor Binding Assay for mouse Estrogen Receptor alpha (Era) (AID 2283378; active = hit-call score of the fitted dose curve at least 0.9, where 1 is the maximum;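 note: hit means loss of bound radioligand signal relative to DMSO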)
Chain of mouse Estrogen Receptor alpha (Era), Esr1 (gene 13982) (P19785 whole entry, looked up): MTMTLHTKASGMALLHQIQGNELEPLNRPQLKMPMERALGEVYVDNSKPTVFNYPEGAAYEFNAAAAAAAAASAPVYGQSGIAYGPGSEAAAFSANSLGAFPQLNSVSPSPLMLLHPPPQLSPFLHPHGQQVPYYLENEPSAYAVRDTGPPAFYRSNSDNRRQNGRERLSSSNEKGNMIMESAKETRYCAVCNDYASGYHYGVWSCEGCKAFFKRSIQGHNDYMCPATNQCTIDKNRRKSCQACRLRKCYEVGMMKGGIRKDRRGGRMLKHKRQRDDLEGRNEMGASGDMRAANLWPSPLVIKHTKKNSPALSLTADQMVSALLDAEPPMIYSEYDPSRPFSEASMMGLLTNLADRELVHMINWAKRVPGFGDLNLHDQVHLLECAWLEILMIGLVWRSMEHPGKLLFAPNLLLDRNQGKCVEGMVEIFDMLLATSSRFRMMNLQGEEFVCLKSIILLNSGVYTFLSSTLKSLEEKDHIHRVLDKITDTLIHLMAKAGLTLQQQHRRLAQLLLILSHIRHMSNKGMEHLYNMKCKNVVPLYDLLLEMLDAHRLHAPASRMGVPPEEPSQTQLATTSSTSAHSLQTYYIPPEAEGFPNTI
In short: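 Cell-free radioligand binding with extracted mouse Era protein; competitive displacement of radiolabelled ligand, read by filter-based scintillation counting 18 hours after dosing. Loss of signal versus DMSO baseline taken as binding; single screening concentration 25 uM, actives followed in concentration series.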

[17] = IUF_NPC1b_proliferation_BrdU_72hr: Leibniz Research Institute for Environmental Medicine (IUF) 72-hour Neural Progenitor Cell Bromodeoxyuridine (BrdU) Proliferation Assay (NPC1b) (AID 2284207)
In short: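 BrdU luminescence ELISA quantified DNA synthesis over the last 16 h of a 72 h exposure, fitted against DMSO. Primary hNPC spheres from gestational week 16-19 cortex grown with EGF/FGF at 37C, pH 7.2-7.6.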

[18] = target: human Norepinephrine Transporter (NET), SLC6A2 (gene 6530) (UniProt P23975); assay: NVS_TR_hNET: NovaScreen (NVS) Transporter Assay for human Norepinephrine Transporter (NET) (AID 2283377; active = hit-call score of the fitted dose curve at least 0.9, where 1 is the maximum;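 note: displacement of radioligand from human NET seen as loss of scintillation signal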)
Chain of human Norepinephrine Transporter (NET), SLC6A2 (gene 6530) (P23975 whole entry, looked up): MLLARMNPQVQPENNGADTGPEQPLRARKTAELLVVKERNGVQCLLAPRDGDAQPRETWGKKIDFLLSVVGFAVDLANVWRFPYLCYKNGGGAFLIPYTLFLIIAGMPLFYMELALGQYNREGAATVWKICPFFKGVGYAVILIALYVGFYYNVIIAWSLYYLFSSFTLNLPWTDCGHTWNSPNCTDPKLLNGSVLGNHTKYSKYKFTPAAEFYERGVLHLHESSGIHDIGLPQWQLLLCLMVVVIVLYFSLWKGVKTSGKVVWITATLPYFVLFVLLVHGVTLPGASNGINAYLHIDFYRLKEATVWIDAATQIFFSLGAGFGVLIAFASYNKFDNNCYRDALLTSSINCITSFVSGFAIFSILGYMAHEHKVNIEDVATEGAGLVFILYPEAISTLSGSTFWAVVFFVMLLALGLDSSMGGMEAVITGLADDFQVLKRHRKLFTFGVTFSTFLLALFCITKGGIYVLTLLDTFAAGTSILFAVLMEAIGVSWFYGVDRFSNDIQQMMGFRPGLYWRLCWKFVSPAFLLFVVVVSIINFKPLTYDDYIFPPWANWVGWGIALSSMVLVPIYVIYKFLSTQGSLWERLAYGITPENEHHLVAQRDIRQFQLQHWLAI
In short: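 Cell-free radioligand binding using CHO-derived membrane protein expressing human NET, read by filter scintillation counting 1 h after dosing; loss of signal vs DMSO. Initial duplicate screen at 25 uM, actives retested in concentration series.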

[19] = target: PGR (gene 5241) (UniProt P06401); assay: NVS_NR_hPR: NovaScreen (NVS) Nuclear Receptor Binding Assay for human Progestron Receptor (PR) (AID 2283360; active = hit-call score of the fitted dose curve at least 0.9, where 1 is the maximum;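 note: active means loss of bound radioligand signal versus DMSO baseline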)
Chain of PGR (gene 5241) (P06401 whole entry, looked up): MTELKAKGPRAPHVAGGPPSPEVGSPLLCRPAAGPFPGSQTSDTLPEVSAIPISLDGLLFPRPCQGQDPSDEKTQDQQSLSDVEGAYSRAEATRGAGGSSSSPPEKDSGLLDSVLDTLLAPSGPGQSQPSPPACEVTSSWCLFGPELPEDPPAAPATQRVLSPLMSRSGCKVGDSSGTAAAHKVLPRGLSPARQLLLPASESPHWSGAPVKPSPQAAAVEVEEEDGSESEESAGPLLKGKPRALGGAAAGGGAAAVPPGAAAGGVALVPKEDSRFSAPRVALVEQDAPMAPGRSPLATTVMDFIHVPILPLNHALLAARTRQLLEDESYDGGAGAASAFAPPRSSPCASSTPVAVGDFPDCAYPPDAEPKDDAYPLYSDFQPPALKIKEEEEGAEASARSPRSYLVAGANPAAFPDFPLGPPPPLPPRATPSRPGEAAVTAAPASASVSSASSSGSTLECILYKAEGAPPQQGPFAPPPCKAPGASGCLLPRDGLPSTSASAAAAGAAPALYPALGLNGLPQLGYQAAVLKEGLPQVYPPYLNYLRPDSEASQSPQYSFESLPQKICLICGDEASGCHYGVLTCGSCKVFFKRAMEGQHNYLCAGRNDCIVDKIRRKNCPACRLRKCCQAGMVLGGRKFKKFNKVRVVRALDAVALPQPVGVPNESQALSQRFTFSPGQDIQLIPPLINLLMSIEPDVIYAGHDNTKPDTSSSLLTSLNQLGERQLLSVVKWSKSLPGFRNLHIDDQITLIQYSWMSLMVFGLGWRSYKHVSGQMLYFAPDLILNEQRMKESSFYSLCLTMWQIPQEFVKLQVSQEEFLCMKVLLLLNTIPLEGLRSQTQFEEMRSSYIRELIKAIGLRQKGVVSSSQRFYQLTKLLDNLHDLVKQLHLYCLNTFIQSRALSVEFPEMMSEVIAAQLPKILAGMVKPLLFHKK
In short: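 Cell-free radioligand binding using receptor protein extracted from T47D cells, read by scintillation counting 18 hours after dosing. Loss of signal relative to DMSO baseline indicates displacement; primary screen single concentration 25 uM in duplicate, actives followed in concentration series.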

[20] = target: sheep Cyclooxygenase-2 (Cox2), PTGS2 (gene 443460) (UniProt P79208); assay: NVS_ENZ_oCOX2: NovaScreen (NVS) Enzymatic Assay for sheep Cyclooxygenase-2 (Cox2) (AID 2283231; active = hit-call score of the fitted dose curve at least 0.9, where 1 is the maximum)
Chain of sheep Cyclooxygenase-2 (Cox2), PTGS2 (gene 443460) (P79208 whole entry, looked up): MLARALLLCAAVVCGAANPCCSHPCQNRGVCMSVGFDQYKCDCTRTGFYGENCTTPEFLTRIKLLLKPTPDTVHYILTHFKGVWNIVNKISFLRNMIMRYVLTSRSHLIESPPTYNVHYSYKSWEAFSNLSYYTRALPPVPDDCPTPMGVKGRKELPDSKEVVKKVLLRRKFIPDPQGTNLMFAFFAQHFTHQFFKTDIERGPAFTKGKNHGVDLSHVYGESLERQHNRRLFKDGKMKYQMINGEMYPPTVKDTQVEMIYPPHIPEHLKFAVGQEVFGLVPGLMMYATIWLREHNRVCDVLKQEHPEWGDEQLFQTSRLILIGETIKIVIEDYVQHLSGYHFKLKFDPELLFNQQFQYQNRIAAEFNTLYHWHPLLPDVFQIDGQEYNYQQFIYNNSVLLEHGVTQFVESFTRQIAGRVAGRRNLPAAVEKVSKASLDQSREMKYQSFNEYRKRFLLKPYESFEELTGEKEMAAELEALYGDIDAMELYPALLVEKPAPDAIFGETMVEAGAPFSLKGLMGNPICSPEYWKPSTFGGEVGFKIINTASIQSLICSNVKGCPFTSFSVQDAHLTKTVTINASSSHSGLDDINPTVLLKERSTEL
In short: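 Colorimetric absorbance read-out of COX activity, taken 0.66 hour post-dosing, using native protein from sheep placenta. Single-concentration duplicate screen (25 uM), then singleton concentration-response up to 50 uM for actives.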

In the case of COC(C)(C)CCC[C@H](C)C/C=C/C(C)=C/C(=O)OC(C)C, the AC50 [1] is reported as 16.5 µM (active).

With Cc1ccc(OP(=O)(Oc2ccc(C)cc2)Oc2ccc(C)cc2)cc1 (tested in a mixture with another compound) the outcome [2] was “inactive”, the AC50 [3] was 15 µM (active) and the outcome [4] was “inactive”. For the same molecule, the AC50 [5] was 20.6 µM (active), the AC50 [6] was 21.4 µM (active) and the outcome [7] was “inactive”. For the same molecule, the AC50 [8] was 15 µM (active), the AC50 [9] was 15 µM (active) and the outcome [10] was “inactive”. For the same molecule, the outcome [11] was “inactive”, the AC50 [12] was 20.2 µM (active) and the AC50 [13] was 24 µM (active). The AC50 [14] was 7.7 µM (active).

In the case of CC1CCCC1.[C-]#[O+].[C-]#[O+].[C-]#[O+].[Mn], the outcome [15] is reported as “inactive” and the outcome [2] is reported as “inactive”.

In the case of O=[N+]([O-])c1cc(C(F)(F)F)c(Cl)c([N+](=O)[O-])c1Cl, the outcome [16] is reported as “inactive”.

With O=C(O)c1cc[c]([Hg][Cl])cc1 the outcome [16] was “inactive”.

For CC(C)CCCCCCCOP(=O)(Oc1ccccc1)Oc1ccccc1, the outcome [17] was “inactive” and the outcome [14] was “inactive”.

For CC(=O)/C=C/c1ccccc1, the AC50 [18] was 19.9 µM (active).

With C=COCCCl the outcome [19] was “inactive”.

In the case of O=CNC(N1CCN(C(NC=O)C(Cl)(Cl)Cl)CC1)C(Cl)(Cl)Cl (stereo not given), the outcome [20] is reported as “inactive”.

For CNC(=N[N+](=O)[O-])NCC1CCOC1 (stereo not given), the outcome [20] was “inactive”, the outcome [17] was “inactive” and the outcome [3] was “inactive”. The outcome [4] was “inactive”, the outcome [5] was “inactive” and the outcome [6] was “inactive”. The AC50 [7] was 0.0157 µM (active), the AC50 [8] was 0.00988 µM (active) and the AC50 [9] was 0.00885 µM (active). The outcome [10] was “inactive”, the outcome [11] was “inactive” and the outcome [12] was “inactive”. The outcome [13] was “inactive”.

With CC(C)(C)C(O)C(Oc1ccc(-c2ccccc2)cc1)n1cncn1 (stereo not given) the AC50 [18] was 25 µM (active).

In the case of Nc1ccc(-c2ccc(N)c(N)c2)cc1N, the AC50 [1] is reported as 29.1 µM (active).

In the case of ClC1=C(Cl)[C@]2(Cl)[C@@H]3[C@@H](Cl)[C@H](Cl)C[C@@H]3[C@@]1(Cl)C2(Cl)Cl, the outcome [19] is reported as “inactive”.

In the case of O=C(CCl)c1ccccc1, the outcome [15] is reported as “inactive”.
